Six1-Eya2 blk – Six1/Eya2 interaction inhibition; Q15475+O00167; AlphaScreen GST-Six1/His-Eya2 binding, biochemical; active compounds read low; activity change, % (concentration not given with the values); hit rate 0.56% among 360,000; in the data active means activity change below about -65%; inconclusive means mostly about -30% to -63%
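Homogeneous AlphaScreen proximity assay pairing GST-Six1 with His-tagged Eya2 (added as 5X mix: 250 nM and 500 nM) in 50 mM Tris pH 8.0, 300 mM NaCl, 1 mM TCEP. Glutathione donor and nickel acceptor beads; 1 h, 37 °C, dark.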
TDP1 inh – TDP1 (human) enzyme inhibition; AID 485290; Q9NUW8; recombinant TDP1, AlphaScreen DNA substrate cleavage; Potency, µM (highest dose often 130 µM), for inactives: at the top dose activity change, negative = inhibition, hits mostly inhibitors; hit rate 0.28% among 350,000; further: potency means the concentration at half of the fitted maximal effect; nearly all actives have a fitted effect of over 40% in size
Target sequence (Q9NUW8 whole entry, looked up): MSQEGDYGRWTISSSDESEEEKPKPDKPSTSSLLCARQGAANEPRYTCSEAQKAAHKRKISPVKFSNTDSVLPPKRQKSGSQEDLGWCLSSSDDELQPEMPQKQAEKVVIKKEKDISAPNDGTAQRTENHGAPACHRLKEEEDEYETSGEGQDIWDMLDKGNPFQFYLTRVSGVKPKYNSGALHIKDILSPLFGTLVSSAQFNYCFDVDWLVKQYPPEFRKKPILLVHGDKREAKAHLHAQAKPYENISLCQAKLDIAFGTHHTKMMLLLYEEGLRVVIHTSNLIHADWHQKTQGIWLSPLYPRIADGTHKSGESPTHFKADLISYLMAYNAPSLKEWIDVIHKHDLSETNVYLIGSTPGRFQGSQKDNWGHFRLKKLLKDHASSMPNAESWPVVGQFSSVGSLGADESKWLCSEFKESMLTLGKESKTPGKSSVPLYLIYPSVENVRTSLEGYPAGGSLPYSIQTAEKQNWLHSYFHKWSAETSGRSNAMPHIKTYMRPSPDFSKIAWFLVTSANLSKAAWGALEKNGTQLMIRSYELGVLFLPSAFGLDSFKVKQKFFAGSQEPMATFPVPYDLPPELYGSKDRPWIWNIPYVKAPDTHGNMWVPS
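E. coli-derived human Tdp1, 1 nM final. Cpd preinc 15 min RT; substrate 15 nM final, 5 min RT; AS bead mix 10 ug/ml final, 10 min RT. Signal loss = tyrosine-FITC cleavage. No-enzyme wells = max signal.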
IL1B secr inh – blocks inflammasome-driven IL-1 beta release. THP-1 LPS/ATP IL-1B secretion, AlphaLISA, 16 h; active compounds read low. activity change, % at 57.5 µM. hit rate 4.7% among 360,000. AID 743279; in the data active means activity change below about -50%; inconclusive means mostly about -30% to -49%
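Secreted IL-1B measured by AlphaLISA bead assay after 16 h compound exposure of THP-1 cells; compounds (final up to 57.5 uM) added 1 h before LPS (250 ng/mL) and ATP (1.25 mM) stimulation; lower signal means less secretion.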
CtBP-E1A inh – blocks the CtBP interaction with E1A; AlphaScreen GST-E1A/His-CtBP binding, 1536-well; active compounds read low; activity change, % (no concentration beside the values); hit rate 0.49% among 340,000; AID 651724; in the data active means activity change below about -65%; inconclusive means mostly about -30% to -63%
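AlphaScreen with 125 nM GST-E1A and 125 nM His-CtBP (5X stocks) in Tris pH 8.0, 300 mM NaCl, BSA, Tween 20, TCEP. Compounds preincubated 2 h at 37 deg C, then glutathione donor/nickel acceptor beads added for 1 h at 37 deg C in dark.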
TDP1 cell CPT – DT40-hTDP1 cell growth loss with CPT | chicken DT40 Tdp1-/-;hTDP1 cells + 20 nM CPT, ATP luminescence, 48 h | Potency, µM (series often up to 46.2 µM), without a hit: at the highest dose activity change, negative = growth inhibition, actives largely listed as inhibitors | hit rate 12% among 420,000 | AID 686979; further: potency means the concentration at half of the fitted maximal effect; nearly all actives have a fitted effect of over 55% in size
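Cell growth measured by CellTiter-Glo luminescence after a minimum 48 h, 37 C compound exposure with 20 nM CPT in Tdp1-knockout DT40 cells stably expressing hTDP1, seeded 400/well; qHTS titration format.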
DT40 TDP1 no CPT – qHTS for Inhibitors of human tyrosyl-DNA phosphodiesterase 1 (TDP1): qHTS in cells in absence of CPT. DT40 Tdp1-/- hTDP1 cells, no CPT, ATP luminescence, 48 h. Potency, µM (highest dose often 46.2 µM), without a hit: at the top dose activity change, negative = growth inhibition, most hits filed as inhibitors. hit rate 15% among 420,000; further: potency means the concentration at half of the fitted maximal effect; nearly all actives have a fitted effect of over 55% in size
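Seeded 400 DT40-hTDP1 cells/well (vehicle DMSO, no 20 nM CPT); pinned compounds; ≥48 hr at 37 °C; CellTiter-Glo luminescence as viability measure.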
Active calls of the source: *; ? = inconclusive; nt = no result shown; [ ] = remark or other dose. Only some compounds are listed: those with a hit (about 18% of all), similar ones and a draw of the others. Unless noted, the call rests on the fitted dose curve; in most records, active means well fitted curve in the direction sought with a large enough effect; inconclusive means small, poorly fitted or top-dose-only effect, or another doubt; inactive means no such curve, though single readings can be large; an effect the other way counts as inactive or inconclusive. On the % scale 0 is the no-effect control and ±100 the full control effect.

SMILES	Six1-Eya2 blk	TDP1 inh	IL1B secr inh	CtBP-E1A inh	TDP1 cell CPT	DT40 TDP1 no CPT
S=c1nc(-c2csc3c2CCCC3)[nH][nH]1	-8	4%	0	-2	16µM*	16µM*
CON=C(C(=O)NC1C(=O)N2C(C(=O)O)=C(CSc3nc(=O)c(=O)[nH]n3C)CSC12)c1csc(N)n1 (stereo not drawn)	-25	nt	18	-10	13%	13%
CC(C)c1cnc2c(c1SCc1ccc([N+](=O)[O-])cc1)c(=O)n(C)c(=O)n2C	nt	5%	nt	nt	?	8.2µM*
Clc1ccc(CN(CC2CCCO2)C(c2cccs2)c2nnnn2C2CCCC2)cc1 (stereo not drawn)	0	1%	-22	8	7.3µM*	6.5µM*
CC1CC1C(=O)Nc1ccc(S(=O)(=O)N2CCCCC2)cc1 (stereo not drawn)	0	5%	14	0	23µM*	21µM*
C=CCC[C@H](Cc1ccc(F)cc1)C(=O)OC[C@@H](NC(=O)[C@H](CC=C)CC(=O)NCCO)C(C)(C)C	-3	0%	-4	5	?	?
CCCOc1ccc(F)cc1-c1cc(C(=O)Nc2ccc(OC)c(OC)c2)[nH]n1	-8	nt	-68*	-6	21µM*	?
CCOc1ccc(OCC)c(NC(=O)CN2CCN(c3cccc(C)c3)CC2)c1	?	-12%[56.1 µM]	22	-18	23µM*	16µM*
CC(C)CN(C#N)c1nc(N2CCOCC2)nc(N2CCOCC2)n1	7	4%	-10	-2	12µM*	12µM*
O=C1CC(N2CCN(c3cccc(C(F)(F)F)c3)CC2)C(=O)N1c1ccccc1F (stereo not drawn)	-3	3%	0	-1	-10%	?
Nc1nc(-c2cccs2)c(NC(=O)c2ccccc2)s1	-6	2%	-95*	8	16µM*	18µM*
O=C(CCN1C(=O)C2C3C=CC(C3)C2C1=O)NCc1cccnc1 (stereo not drawn)	-5	0%	13	1	0%	-11%
CC(=O)Oc1c(C)cc(Cl)cc1C(=O)Nc1ccc([N+](=O)[O-])cc1Cl	0	-3%	-67*	11	0.52µM*	0.46µM*
O=C1[C@H]2[C@@H](c3ccc(C(F)(F)F)cc3)N[C@]3(CCCN(Cc4ccco4)C3=O)[C@H]2C(=O)N1Cc1ccccc1	-10	nt	29	6	-3%	-4%
Cc1ccc(OCC(=O)N/N=C\c2ccc(-c3cccc(C(=O)O)c3)o2)c(C)c1	?	-2%	0	-4	-9%	-19%
Cc1c(OCC(=O)NCc2ccccn2)ccc2c(-c3ccccc3)cc(=O)oc12	1	nt	6	11	-4%	?
CCC(CC)C1C(C#N)=C(N)SC(N)=C1C#N	1	3%	17	1	-21%	-20%
CCC1C/C(=C/c2ccco2)C(=O)/C(=C/c2ccco2)C1 (stereo not drawn)	nt	5%	nt	nt	nt	nt
COc1ccccc1CN1C(=O)CNC1=S	5	3%	6	nt	10%	11%
CC(C)C[C@H](N)c1nnc(S(=O)(=O)Cc2cccc(F)c2)o1	0	3%	?	-3	5.8µM*	5.8µM*
CC1=C(C(=O)N(C)C)CC(CC(=O)NC2CC2)C(=O)N1Cc1ccc(C(C)(C)C)cc1 (stereo not drawn)	14	nt	20	11	-12%	?
COc1ccc2nc(NC(=O)C3CC(=O)N(c4ccccc4)C3)sc2c1 (stereo not drawn)	-14	2%	-57*	-4	-18%	?
C=CCc1cc(Cl)ccc1OCCCn1ccnc1	0	8%	21	nt	?	21µM*
O=C(c1cc(Cl)ccc1Cl)N1CCN(c2ccccn2)CC1	6	5%	29	-13	-15%	-11%
CCn1cc(C(=O)NCc2ccccn2)c(=O)c2cc(S(=O)(=O)N3CCCCC3)ccc21	nt	-5%	nt	nt	nt	nt
SMILES	Six1-Eya2 blk	TDP1 inh	IL1B secr inh	CtBP-E1A inh	TDP1 cell CPT	DT40 TDP1 no CPT
Nc1ccc2nc(SCC(=O)Nc3ccc(N4CCOCC4)c(Cl)c3)sc2c1	-7	5%	-28	0	?	23µM*
Cc1cc(C)c(NC(=O)c2ccoc2C)c(C)c1	-1	2%	-19	2	-24%	?
CCCN1CCN(CCCNC(=O)Cn2ncc3c4ccccc4n(C)c3c2=O)CC1	0	-3%	-17	3	-1%	-17%
CCOc1ccc(CNc2nnnn2C)cc1OC	-1	3%	4	5	-9%	-5%
C/C=C/c1cccc(-c2nc(C(=O)NC3Cc4ccccc4C3)cc3c2[C@@H](CCO)N(C(C)=O)C3)c1	-5	nt	-57*	0	15µM*	?
COC(=O)N1CCCCC1c1cc(C(=O)Nc2ccc3c(c2)OCO3)no1 (stereo not drawn)	-6	nt	0	1	0%	-25%
O=C(NCC1CCCCC1)C12CN(Cc3ccccc3)CC1C(c1cccc([N+](=O)[O-])c1)=NO2 (stereo not drawn)	-17	5%	-11	nt	?	?
Cc1ccc(-c2cc(C(=O)NCc3ccccn3)c3ccccc3n2)cc1	-3	8%	-19	-7	?	16µM*
COc1ccc(-c2c(-c3cc(OC)cc(OC)c3)n(C)c3ccc(-c4ccc5cc[nH]c5c4)cc23)cc1	-18	1%	-2	-13	?	?
CC(=O)Nc1ccc(S(=O)(=O)NCC(=O)OCC(=O)NC23CC4CC(CC(C4)C2)C3)cc1	6	0%	0	0	3%	4%
Cc1ccc(-c2nc(C(=O)N3CCN(c4ccccc4)CC3)c3n2CCCCC3)cc1	nt	1%	nt	nt	nt	nt
Cc1cc(C)c2[nH]c(=O)c(CN(Cc3cccs3)C(=S)NCC3CCCO3)cc2c1 (stereo not drawn)	2	9%	-11	19	?	21µM*
CN(C)/N=C/c1ccc(/C=N/NC(N)=S)o1	-2	-3%	9	2	-7%	-28%
Cc1nn(Cc2cccc(C(=O)Nc3ccn(Cc4ccccc4F)n3)c2)c(C)c1[N+](=O)[O-]	-3	2%	0	0	23µM*	?

Screens as filed in PubChem BioAssay.
